Publication PMC7826789 (International Journal of Molecular Sciences, 2021)

test system: HIPK3; settings: Compound Concentration (nM):1000
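Also: KINOMEscan scanMAX binding as percent activity remaining versus control; lower means stronger binding.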

First: NS(=O)(=O)c1ccc(N/N=C2\C(=O)Nc3ccc(C(=O)NCc4ccncc4)cc32)cc1 [GW300657X]
Second: NS(=O)(=O)c1ccc(N/N=C2\C(=O)Nc3ccc(Cl)cc32)cc1 [GW280670X]
The “Percent Control” value of the first is lower: 12% for the first, 90% for the second.

Going from `C/C(Nc1ccc(S(N)(=O)=O)cc1)=C1/C(=O)Nc2ccccc21` [GW335962X] to `CN1CCN(C(=O)c2ccc(NC(=O)Nc3ccc(N(C)c4ccnc(Nc5ccc(CS(C)(=O)=O)cc5)n4)cc3)cc2)CC1.Cl` [GW830263A], the “Percent Control” value falls from 97% to 71%.

Compared with `C[C@@H](Oc1cc(-n2cnc3ccc(OC4CCN(C)CC4)cc32)sc1C(N)=O)c1ccccc1Cl` [GSK579289A], `CCc1ccc(Oc2nccc(-c3c(-c4ccc(F)cc4)ncn3C3CCNCC3)n2)cc1` [SB-242719] is higher in “Percent Control” value: 76% for the first, 100% for the second.

`COc1ccc2[nH]c3c4[nH]c5ccc(OC)cc5c4c4c(c3c2c1)C(=O)NC4=O` [GW296115X] was tested, and the “Percent Control” value was 44%.

test system: HIPK4; settings: Compound Concentration (nM):1000

Compared with `COc1ccc2c(-c3ccnc(Nc4cccc(OC(F)(F)F)c4)n3)cnn2n1` [GW810372X], `COc1cccc(-n2ncc3c(N/N=C/c4ccncc4)ncnc32)c1` [GW784752X] is higher in “Percent Control” value: 29% for the first, 54% for the second.

First: CCS(=O)(=O)c1ccc(OC)c(Nc2ncc(-c3cccc(OC)c3)o2)c1 [GW580509X]
Second: CCS(=O)(=O)c1ccc(OC)c(Nc2ncc(-c3cccc(F)c3)o2)c1 [GW621970X]
The “Percent Control” value of the first is lower: 18% for the first, 74% for the second.

`CC1=C(C(=O)Nc2ccc3[nH]ncc3c2)C(c2ccc3ccccc3c2)CC(=O)N1` (stereo not drawn) [GSK270822A] and `CC1=C(C(=O)Nc2ccc3[nH]ncc3c2)C(c2ccc(Cl)c(Cl)c2)CC(=O)N1` (stereo not drawn) [GSK299115A] are the same in “Percent Control” value: 100% for the first, 100% for the second.

Compared with `COc1cccc(-c2c[nH]c3c(N/N=C/c4ccncc4)ncnc23)c1` [GW814408X], `COc1cc(/C=N/Nc2ncnc3[nH]ncc23)ccc1O` [GW578748X] is higher in “Percent Control” value: 59% for the first, 85% for the second.

Compared with `Cl.O=C(Nc1ccc(Oc2ccc3[nH]c(NC(=O)c4ccco4)nc3c2)cc1)Nc1cc(C(F)(F)F)ccc1F` [GW683134A], `COC(=O)Nc1nc2ccc(Oc3ccc(NC(=O)Nc4cc(C(F)(F)F)ccc4F)cc3)cc2s1.Cl` [GW693917A] is lower in “Percent Control” value: 16% for the first, 10% for the second.

Going from `COc1cc(N2CCN(C(C)C)CC2)ccc1Nc1nc(Nc2ccc(F)cc2C(=O)NC[C@@H](O)CO)c2cc[nH]c2n1` [GSK1392956A] to `COc1cc(C)c(N(C)C(=O)CN(C)C)cc1Nc1nc(Nc2cccc(F)c2C(N)=O)c2cc[nH]c2n1` [GSK2219385], the “Percent Control” value rises from 1.4% to 100%.

Going from `COc1cc2ncn(-c3cc(O[C@H](C)c4ccccc4Cl)c(C(N)=O)s3)c2cc1OC` [GSK237701A] to `COc1cc2ncnc(Nc3ccc4c(cnn4Cc4ccccc4)c3)c2cc1OC.Cl` [GW282449A], the “Percent Control” value rises from 99% to 100%.

Going from `Cl.c1ccc(Cc2nc3ccc(Nc4ncnc5ccccc45)cc3[nH]2)cc1` [GR269666A] to `CN(C)c1cc2c(Nc3ccc4c(cnn4Cc4ccccc4)c3)ncnc2cn1` [GW282974X], the “Percent Control” value falls from 100% to 79%.

Going from `NS(=O)(=O)c1ccc(N/N=C2\C(=O)Nc3ccc(C(=O)NCCc4c[nH]cn4)cc32)cc1` [GW300660X] to `NS(=O)(=O)c1ccc(N/N=C2\C(=O)Nc3ccc(-c4cnco4)cc32)cc1` [GW276655], the “Percent Control” value falls from 100% to 51%.

Compared with `CN(C)CCNC(=O)Nc1ccc(N(C)c2ccnc(Nc3ccc(CS(C)(=O)=O)cc3)n2)cc1.Cl` [GW830900A], `NS(=O)(=O)c1ccc(Nc2ncc(-c3ccccc3)o2)cc1` [GW572399X] is higher in “Percent Control” value: 85% for the first, 100% for the second.

Compared with `COc1ccc2cc(-c3c(-c4ccncc4)nc(-c4ccc(S(C)(=O)=O)cc4C)n3C)ccc2c1` [SB-633825], `COc1ccc(COc2ccc(Cc3cnc(N)nc3N)cc2OC)cc1` [GW632580X] is higher in “Percent Control” value: 63% for the first, 100% for the second.

`Cc1cc(O)cc(C)c1/C=C/c1cncc(C(N)=O)c1` [GW435821X] and `O=C(Nc1n[nH]c2nc(-c3ccc(O)cc3)c(Br)cc12)C1CC1` [SB-725317] are the same in “Percent Control” value: 100% for the first, 100% for the second.

`Cl.O=C(O[C@H]1CN[C@H](C#Cc2cc3ncnc(Nc4ccc5c(cnn5Cc5ccccc5)c4)c3s2)C1)N1CCOCC1` [GSK200398A] and `COc1ccccc1-c1cc(/C=C2\C(=O)Nc3ncc(Br)cc32)cc(Br)c1O` [GW442130X] are the same in “Percent Control” value: 92% for the first, 92% for the second.
